# Screening results from PubChem BioAssay.
# Sampled rows, rich in hits. Any-hit rate of the full collection: about 12%.
# G9a block: qHTS Assay for Inhibitors of Histone Lysine Methyltransferase G9a; Histone-lysine N-methyltransferase EHMT2 (Homo sapiens), Q96KQ7; G9a H3K9 monomethylation, AlphaScreen, 2 h; Potency, µM (titrated, usually from 102 µM), for the others: at the top dose activity, negative = inhibition, usual class: inhibitors; hit rate 8.8% among 350,000; note: % is set by controls: 0 for no effect and ±100 for the full control effect; nearly all actives have a fitted effect of over 75% in size
#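 Methyltransferase reactions run at room temperature for 2 h (20 nM enzyme, 500 nM biotin-H3K9 peptide, 20 uM SAM) after a 15 min compound preincubation; product detected by AlphaScreen beads and anti-H3K9me1 antibody.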
# HP1b binding inh: HTS for Inhibitors of HP1-beta Chromodomain Interactions with Methylated Histone Tails; Chromobox protein homolog 1 (Homo sapiens), P83916; AlphaScreen HP1-beta / biotin-H3K9me3 peptide binding; Potency, µM (highest dose often 114 µM), without a hit: at the top dose activity change, negative = inhibition, usual class: inhibitors; hit rate 0.56% among 390,000; AID 540317, 2011; note: nearly all actives have a fitted effect of over 70% in size
#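 HP1-beta protein (50 nM final) preincubated 30 min at room temperature with biotinylated H3(1-18)K9me3 peptide (50 nM) in PBS pH 7.4, 0.01% Tween-20, then compound added for 30 min. AlphaScreen streptavidin donor/nickel chelate acceptor beads (10 ug/mL final), 30 min dark, luminescence read.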
# JMJD2A Tudor inh: qHTS Assay for Inhibitors of JMJD2A-Tudor Domain; Lysine-specific demethylase 4A (Homo sapiens), O75164; AlphaScreen JMJD2A-Tudor / H3K4me3 peptide binding; Potency, µM (series often up to 114 µM), for inactives: top-dose activity change, negative = inhibition, actives largely listed as inhibitors; hit rate 4.4% among 390,000; AID 504339, 2011; note: % is set by controls: 0 for no effect and ±100 for the full control effect; nearly all actives have a fitted effect of over 50% in size
# Sfp inh: qHTS Assay for Inhibitors of Bacillus subtilis Sfp phosphopantetheinyl transferase (PPTase) | 4'-phosphopantetheinyl transferase ffp (Bacillus subtilis), Q9F4F7 | Biochemical Sfp PPTase activity, qHTS | Potency, µM, without a hit: largest response in the series, negative = inhibition, most hits filed as inhibitors | hit rate 3.5% among 310,000;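 note: the enzyme is Sfp with the accession as filed and its product quenches rhodamine fluorescence; 0% = enzyme reaction without inhibitor and -100% = no enzyme wells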
#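 Compounds were incubated with enzyme (final 15 nM) for 15 min at room temperature before substrate addition started the reaction. Fluorescence at 525 nm excitation, 598 nm emission was recorded immediately and after 30 minutes.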
# BAZ2B block: qHTS Assay for Inhibitors of BAZ2B; Potency, µM (highest dose often 114 µM), inactives show at the highest dose activity change, negative = inhibition, hits mostly inhibitors; AlphaScreen BAZ2B-H3K14Ac peptide displacement; AID 504333, 2011; hit rate 4.4% among 360,000; Bromodomain adjacent to zinc finger domain protein 2B (Homo sapiens), Q9UIF8; note: % is set by controls: 0 for no effect and ±100 for the full control effect; nearly all actives have a fitted effect of over 60% in size
# Target sequence (Q9UIF8 whole entry, looked up, the tested form may be a part): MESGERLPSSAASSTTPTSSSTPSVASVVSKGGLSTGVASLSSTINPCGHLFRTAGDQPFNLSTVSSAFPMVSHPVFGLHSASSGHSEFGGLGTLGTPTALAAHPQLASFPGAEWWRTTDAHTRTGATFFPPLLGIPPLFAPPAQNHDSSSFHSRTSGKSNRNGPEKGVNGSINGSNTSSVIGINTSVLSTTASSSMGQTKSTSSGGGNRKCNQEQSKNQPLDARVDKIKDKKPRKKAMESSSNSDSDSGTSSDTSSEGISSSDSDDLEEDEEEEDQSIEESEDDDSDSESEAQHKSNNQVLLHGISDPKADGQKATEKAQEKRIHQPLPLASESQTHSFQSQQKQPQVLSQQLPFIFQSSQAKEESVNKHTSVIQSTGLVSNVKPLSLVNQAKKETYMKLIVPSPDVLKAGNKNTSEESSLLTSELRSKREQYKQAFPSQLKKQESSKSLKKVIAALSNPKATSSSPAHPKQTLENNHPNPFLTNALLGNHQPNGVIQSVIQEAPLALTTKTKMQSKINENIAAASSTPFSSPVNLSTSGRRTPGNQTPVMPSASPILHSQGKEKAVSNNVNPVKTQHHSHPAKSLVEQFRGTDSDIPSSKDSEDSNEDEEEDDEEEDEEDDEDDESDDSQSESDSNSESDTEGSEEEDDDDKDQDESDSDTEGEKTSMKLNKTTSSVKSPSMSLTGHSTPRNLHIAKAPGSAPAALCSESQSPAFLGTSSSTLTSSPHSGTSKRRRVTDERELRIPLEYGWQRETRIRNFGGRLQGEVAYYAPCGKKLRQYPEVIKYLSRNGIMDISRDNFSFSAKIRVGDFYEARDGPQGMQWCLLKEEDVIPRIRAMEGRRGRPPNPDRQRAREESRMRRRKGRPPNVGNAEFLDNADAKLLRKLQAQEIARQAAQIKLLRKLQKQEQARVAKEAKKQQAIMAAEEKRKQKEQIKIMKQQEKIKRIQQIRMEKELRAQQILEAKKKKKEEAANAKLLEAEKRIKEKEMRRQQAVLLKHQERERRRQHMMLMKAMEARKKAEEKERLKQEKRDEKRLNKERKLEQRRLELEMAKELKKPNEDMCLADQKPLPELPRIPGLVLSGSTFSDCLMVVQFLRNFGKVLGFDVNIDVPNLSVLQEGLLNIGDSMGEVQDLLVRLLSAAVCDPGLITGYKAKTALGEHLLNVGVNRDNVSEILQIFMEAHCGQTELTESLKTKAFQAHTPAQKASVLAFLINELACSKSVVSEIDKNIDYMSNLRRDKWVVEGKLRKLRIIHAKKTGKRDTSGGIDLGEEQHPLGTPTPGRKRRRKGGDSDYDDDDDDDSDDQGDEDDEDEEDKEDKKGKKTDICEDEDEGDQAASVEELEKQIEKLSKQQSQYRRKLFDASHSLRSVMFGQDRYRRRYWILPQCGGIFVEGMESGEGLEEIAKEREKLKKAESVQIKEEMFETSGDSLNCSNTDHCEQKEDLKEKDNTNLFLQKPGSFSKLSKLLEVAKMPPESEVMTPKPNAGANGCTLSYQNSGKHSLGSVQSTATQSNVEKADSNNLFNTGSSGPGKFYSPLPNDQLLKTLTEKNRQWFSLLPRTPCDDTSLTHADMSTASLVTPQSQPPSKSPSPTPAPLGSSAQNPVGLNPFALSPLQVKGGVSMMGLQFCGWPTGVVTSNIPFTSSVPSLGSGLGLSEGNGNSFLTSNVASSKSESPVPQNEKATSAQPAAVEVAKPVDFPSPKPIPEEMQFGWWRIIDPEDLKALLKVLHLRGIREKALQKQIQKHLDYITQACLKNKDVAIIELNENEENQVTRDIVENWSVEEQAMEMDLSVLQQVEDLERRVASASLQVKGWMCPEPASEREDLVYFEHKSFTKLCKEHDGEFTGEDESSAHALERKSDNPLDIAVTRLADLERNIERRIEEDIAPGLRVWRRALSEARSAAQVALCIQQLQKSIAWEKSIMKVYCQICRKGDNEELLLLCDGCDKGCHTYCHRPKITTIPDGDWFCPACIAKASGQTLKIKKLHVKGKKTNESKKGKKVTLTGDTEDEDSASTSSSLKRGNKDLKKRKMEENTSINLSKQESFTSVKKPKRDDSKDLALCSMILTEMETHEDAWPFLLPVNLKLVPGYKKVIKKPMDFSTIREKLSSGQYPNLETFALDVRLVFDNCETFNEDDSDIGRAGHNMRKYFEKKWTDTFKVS
#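 Multi-concentration screen (max 110 uM) measuring displacement of acetylated histone H3 peptide from BAZ2B by AlphaScreen, using 50 nM protein, 50 nM peptide and 10 ug/mL streptavidin donor plus Ni-chelate acceptor beads.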
# An asterisk follows results filed as active; ? = inconclusive; · = not tested or not shown; [ ] = another dose, or the depositor's remark. Calls come from the whole dose curve; as a rule, active = well fitted curve in the direction sought with a large enough effect; inconclusive = small, poorly fitted or top-dose-only effect, or another doubt; inactive = no such curve, though single readings can be large; an effect the other way counts as inactive or inconclusive. Potency is the fitted concentration of half-maximal effect.
SMILES,G9a block,HP1b binding inh,JMJD2A Tudor inh,Sfp inh,BAZ2B block
C=C(C)c1sc(-c2ccc(Cl)cc2)nc1C,·,91%,57%,·,·
OCCCn1c(-c2ccccc2)csc1=Nc1ccccc1,22µM*,?,?,8%,56µM*
CC1=NN(c2ccc(Cl)cc2)C(=O)C1C(c1ccccc1O)c1c(C)[nH]n(-c2ccc(Cl)cc2)c1=O (stereo not drawn),4µM*,?,56µM*,30%,35µM*
CCn1c(=O)c2ccccc2n2c(SCC(N)=O)nnc12,7%,36%,-10%,11%,-8%
COc1cccc(OC)c1OCc1cc(C2C3CCCC=C3C(C#N)=C(N)C2(C#N)C#N)c(C)cc1C (stereo not drawn),·,15%,?,56µM*,?
CCN(Cc1ccccc1)Cc1c(O)ccc2c(=O)c(-c3ccccc3Cl)coc12,8%[59 µM],28%,-15%,·,0%
Cc1cc(=O)[nH]c(N/N=C2/CCCC/C2=C\c2ccccc2)n1,45µM*,-3%,-4%[11.4 µM],2%,3%
COc1cccc(COC(=O)c2ccc(-c3nnn(Cc4ccccc4)n3)cc2)c1,?,20%,12%,·,-14%
COc1cc(C(=S)N2CCOCC2)ccc1OC(=O)/C=C/c1ccco1,?,21%,-26%,56µM*,·
CC1=C(C(=O)Nc2ccccc2C)C(c2ccccn2)n2ncnc2N1 (stereo not drawn),-1%[59 µM],11%[57 µM],-18%,·,0%
C#CCOCCOCCOCCNc1nc(N2CCN(C(=O)CCCCCCCCCCNC(=O)[C@@H](CCC(=O)O)n3cc(CCCCCN)nn3)CC2)nc(N2CCN(C(=O)CCCCCCCCCCNC(=O)[C@H](CO)n3cc(CCCCCN)nn3)CC2)n1,-7%[2.33 µM],-12%,?,·,-38%
COC(=O)c1ccccc1NC(=O)CC(=O)Nc1ccccc1C(=O)OC,4%[2.33 µM],23%,-4%,5%,4%
CCOc1ccc(S(=O)(=O)N2CCCCC2)cc1NC(=O)C1CSC2(C)CCC(=O)N12 (stereo not drawn),40µM*,12%,-11%,·,-2%
COc1cccc(Nc2nc3ccccc3nc2NS(=O)(=O)c2cccs2)c1,2%[12.7 µM],33%,89µM*,19%,-1%
CN(C)c1cc[n+](CC(=O)Nc2ccccc2C(F)(F)F)cc1,-1%[0.501 µM],31%,-5%,2%,4%
CC(C(=O)Nc1ccccc1C(=O)N1CCCC1)n1nnc2ccccc21 (stereo not drawn),18µM*,3%,-11%,-8%,5%
O=C(CN1CCN(c2ncccn2)CC1)NCCC1=CCCCC1,?,?,3.2µM*,?,50µM*
Cc1ccc(NC(=S)NCc2ccc3[nH]c4c(c3c2)CCCC4)cc1,45µM*,?,50µM*,9%,35µM*
Oc1cccc(Nc2nc(O)c(/C=C3\C=Nc4ccccc43)s2)c1,50µM*,11%,-24%[11.4 µM],-24%,?
COc1cc(/C=C/C(=O)O)cc(S(=O)(=O)Nc2ccc3cn[nH]c3c2)c1OC,-13%[2.33 µM],37%,-4%,·,-3%
CN(C(=O)COC(=O)c1ccccc1OCc1ccc(F)cc1)C1CCS(=O)(=O)C1 (stereo not drawn),-9%[12.7 µM],16%,-6%,·,-2%
O=C1c2ccccc2NC2(CCCC2)N1O,35µM*,24%,-13%,?,-29%
CCOc1ccc(-c2cc(OC(=O)c3ccccc3)c3c(C)oc(C)c3c(=O)c2)cc1,11µM*,-8%,?,·,35µM*
COc1ccc(/C=C/c2onc(C)c2S(=O)(=O)N2CCC(C(=O)N3CCCCC3)CC2)cc1,-26%[59 µM],30%,-9%,·,-2%
COc1ccccc1-c1coc2cc(O)ccc2c1=O,·,·,·,4%,·
CCc1ccccc1Nc1cc(C(=O)NCCc2ccccc2)c2ccccc2n1,31%[59 µM],73%,0%,·,·
Cc1noc(C)c1-c1nc(NCCN2CCOCC2)c2ccccc2n1,-44%[0.501 µM],·,·,-29%,·
Cc1ccc2c(c1)c1c3n2CCN(CC#N)C3CCC1 (stereo not drawn),6%[59 µM],29%,-21%,13%,?
